# Bioassay records as filed in PubChem.
# VACV Venus inh – vaccinia inhibition (Venus reporter) | Vaccinia virus Venus reporter expression, fluorescence | Potency, µM (highest dose often 36.5 µM), inactives show at the top dose activity change, negative = inhibition, usual class: inhibitors | hit rate 0.46% among 330,000; calls by dose curve; tested in A549 cells; further: nearly all actives have a fitted effect of over 30% in size
# MARV entry inh – Marburg virus entry inhibition | Marburg virus pseudotyped entry inhibition, cell reporter | hit rate 1.8% among 300,000 | AID 540276 | Potency, µM (top dose mostly 37.8 µM), without a hit: at the top dose activity change, negative = inhibition, actives largely listed as inhibitors; calls by dose curve; tested in HEK293 cells
# Vaccinia mCherry – vaccinia inhibition (mCherry reporter) | Vaccinia virus mCherry reporter infection, fluorescence | hit rate 0.63% among 310,000 | Potency, µM (doses to about 36.5 µM), without a hit: at the highest dose activity change, negative = inhibition, hits mostly inhibitors; calls by dose curve; tested in A549 cells; further: nearly all actives have a fitted effect of over 35% in size
# FMDV inh – foot and mouth disease virus antiviral activity; Potency, µM (series often up to 57.9 µM), without a hit: at the highest dose activity change, negative = inhibition, most hits filed as inhibitors; hit rate 1.2% among 410,000; AID 1159524; FMDV antiviral cell-based qHTS; calls by dose curve; tested in HEK293T cells; further: read-out not given here; nearly all actives have a fitted effect of over 45% in size
# Lassa entry inh – Lassa virus entry inhibition | Potency, µM (titrated, usually from 37.9 µM), without a hit: at the top dose activity change, negative = inhibition, hits mostly inhibitors | Lassa virus pseudotype entry inhibition, cell reporter | AID 540256 | hit rate 1.2% among 300,000; calls by dose curve; tested in HEK293 cells; further: nearly all actives have a fitted effect of over 50% in size
# Sm TGR inh – inhibitors of Schistosoma mansoni thioredoxin glutathione reductase. Q962Y6. purified TGR, DTNB reduction, TNB absorbance 405 nm. Potency, µM (titrated, usually from 114 µM), for inactives: at the top dose activity change, negative = inhibition, most hits filed as inhibitors. hit rate 3% among 360,000; active means well fitted inhibition curve with a large enough effect; inconclusive means small, poorly fitted or top-dose-only effect; inactive means no such curve, though single readings can be large or run the other way; further: nearly all actives have a fitted effect of over 60% in size
#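 TGR 20 nM + NADPH 100 uM (dispensed conc.), cpd preinc 15 min RT; start with NADPH (500 uM addition) then DTNB (15 mM addition). Kinetic TNB absorbance, 405 nm filter. Four-parameter Hill fit across titration.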
# Numbers without * were called inactive; i = inactive; ? = inconclusive; nt = no result given; ! = not confirmed by another sample; [ ] = remark or other dose. Most compounds without a hit are left out; they make up all but 5.4% or so of the library. On the % scale 0 is the no-effect control and ±100 the full control effect; potency means the concentration at half of the fitted maximal effect.
SMILES,VACV Venus inh,MARV entry inh,Vaccinia mCherry,FMDV inh,Lassa entry inh,Sm TGR inh
Cc1ccc(C)c(NC(=O)CCC(=O)N/N=C/c2ccc[nH]2)c1,nt,?,nt,-9%,18µM*,?
Cc1cccc(NNC(=O)C(=O)NNc2cccc(C)c2)c1,nt,nt,nt,-11%,nt,-5%
CCc1cccc(NC(=O)CN(C)S(=O)(=O)c2ccc3c(c2)n(C)c(=O)c(=O)n3C)c1,-8%,-4%[46.1 µM],-8%,-11%,13%[46.1 µM],-1%
CCOC(=O)C1CCN(C(c2ccccc2OC)c2c(O)cc(C)n(CCOC)c2=O)CC1 (configuration not stated),-9%,nt,-13%,0%,-8%[46.1 µM],7.1µM*
CSc1cccc(NC(=O)C2CCN(S(=O)(=O)c3ccc4c(c3)CCCN4C(=O)C3CCC3)CC2)c1,-18%,nt,-14%,-21%,-30%[46.1 µM],-2%
Cc1cccc(CNC(=O)C2CCN(S(=O)(=O)c3ccc4c(c3)CCCN4C(=O)C3CCC3)CC2)c1,-12%,nt,-16%,?,-17%[46.1 µM],5%
Cn1c(SCC(=O)N2c3ccccc3Sc3ccc(Cl)cc32)nnc1-c1ccco1,-6%,?,-11%,-8%,?,-27%
Cc1ccc(NC(=O)c2nc(S(=O)(=O)Cc3ccc(F)cc3)ncc2Cl)cc1C,?,?,-27%,28µM*,?,?
Nc1nc(-c2ccc(Oc3ccccc3)cc2)cs1,nt,nt,nt,22%,nt,9%
COc1ccc(C(=O)OCC(=O)NCc2ccco2)cc1OC,-8%,5%,nt,-14%,-9%,35µM*
O=C(c1cc(-c2ccccc2O)on1)N1CCc2ccccc2C1,-8%,nt,-10%,40%,nt,8%
CCc1ccc(CNC(=O)c2sc3ncccc3c2-n2c(C)ccc2C)cc1,-18%,nt,-16%,0%,-13%[46.1 µM],-2%
Nc1cccc(Nc2ccccc2)c1,-2%,5%[46.1 µM],-23%,-2%,24%[46.1 µM],40µM*
O=C(CNC(=O)c1ccco1)Nc1ccc2c(c1)OCCO2,-12%,?,-4%,?,?,-16%
CN(Cc1cccc(-c2cccnc2)c1)C(=O)Oc1ccc([N+](=O)[O-])cc1,-18%,nt,15%,35µM*,nt,nt
Cc1ccc(CSc2cn(CC(=O)N3CCCCCC3)c3ccccc23)cc1,-10%,nt,-8%,13%,8.9µM*,31%
CN1C(=O)C2(c3ccccc31)C1CCCC=C1C(C#N)=C(N)C2(C#N)C#N (configuration not stated),-7%,-6%,i,-21%,-24%,20µM*
Cc1cccc(NC(=O)CSc2nc3ccc(NC(=O)COc4ccccc4C)cc3s2)c1,-20%,?,-26%,0%,?,2%
CCOC(=O)c1c(CN2CCN(CCO)CC2)n(C)c2cc(Br)c(OC)cc12,nt,8.2µM*!,nt,-1%,?,-20%
O=C(CCCn1c(=O)c2cccn2c2ccccc21)Nc1cc(C(F)(F)F)ccc1Cl,-4%,nt,-1%,-20%,27%[46.1 µM],3%
COc1ccc(C(=O)Nc2ccc(N3CCN(C)CC3)cc2)cc1[N+](=O)[O-],0%,?,-2%,8%,?,8%
COc1ccc2c(C)nc(Nc3nc(C)c(C)c(=O)[nH]3)nc2c1,nt,?,nt,51%,?,12%
Cc1cc2oc(C(=O)N(Cc3ccco3)C3CCS(=O)(=O)C3)cc(=O)c2cc1Cl (configuration not stated),nt,-9%,nt,-10%,-8%,50µM*
COc1ccc(C2Nc3cccc4cccc(c34)N2)cc1,nt,-19%,nt,17%,-3%,nt
O=S(=O)(c1ccc2nc(-c3ccco3)c(-c3ccco3)nc2c1)N1CCOCC1,-5%,-13%,nt,-15%,-10%,1.6µM*
COc1ccccc1CNC(=O)CCCCn1c(=O)c2ccccc2n(CC(=O)Nc2cccc(Cl)c2)c1=O,-15%,4%[46.1 µM],-28%,-21%,-21%[46.1 µM],9%
CCc1ccccc1S(=O)(=O)Cc1ccc(C(=O)NCC2CCCO2)o1 (configuration not stated),nt,5%,nt,-12%,-6%,40µM*
COc1cccc(C(=O)N/N=C(/CCC(=O)O)c2ccccc2)c1,-25%,?,-8%,-12%,-12%,8%
CCOC(=O)CSc1nc2ccccc2n2cnnc12,-6%,-4%,-10%,3%,3%,50µM*
